From PubChem
POLH inh – qHTS for Inhibitors of Polymerase Eta | DNA polymerase eta (Homo sapiens), Q9Y253 | recombinant Pol eta, fluorescent DNA replication assay | Potency, µM (top dose mostly 114 µM), without a hit: at the top dose activity change, negative = inhibition, most hits filed as inhibitors | 1.2% of 390,000 active | AID 588591, 2011; also: potency is read from the fitted curve at half-maximal effect; % is scaled to controls: 0 for no effect and ±100 for the full control effect
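Pol eta (10 nM) was preincubated with compounds for 15 min at room temperature, after which fluorescent replication substrate (50 nM final) was added to start the reaction. Fluorescence was read kinetically at 0 and 10 min.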
FEN1 inhibitor – qHTS Assay for the Inhibitors of Human Flap endonuclease 1 (FEN1). P39748. Recombinant FEN1 flap cleavage, fluorescence, 15 min. Potency, µM (titrated, usually from 114 µM), for the others: top-dose activity change, negative = inhibition, actives largely listed as inhibitors. 0.35% of 390,000 active. AID 588795, 2011; also: potency is read from the fitted curve at half-maximal effect; % is scaled to controls: 0 for no effect and ±100 for the full control effect; nearly all actives have a fitted effect of over 65% in size
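Concentration–response screening of FEN1 (10 nM): 15 min compound preincubation at room temperature, reaction started with 50 nM substrate and read at 0 and 15 min. Corrected, normalized data were fitted by a four-parameter Hill equation.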
Pol beta inh – qHTS Assay for Inhibitors of DNA Polymerase Beta. P06746. Pol beta primer extension/strand displacement, fluorescence kinetic. Potency, µM (top dose mostly 114 µM), inactives show at the top dose activity change, negative = inhibition, actives largely listed as inhibitors. 1.3% of 340,000 active; also: potency is read from the fitted curve at half-maximal effect; % is scaled to controls: 0 for no effect and ±100 for the full control effect
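Preincubation: enzyme (10 nM) with compound, 15 min, RT. Reaction: substrate added to 50 nM final. Reads: 0 and 10 min. Analysis: normalized, Hill fit.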
POLI inh – qHTS for Inhibitors of Polymerase Iota | Pol iota fluorescent replication assay, 10 min | AID 588590, 2011 | DNA polymerase iota (Homo sapiens), Q9UNA4 | 1% of 390,000 active | Potency, µM (titrated, usually from 115 µM), for the others: top-dose activity, negative = inhibition, hits mostly inhibitors; also: potency is read from the fitted curve at half-maximal effect
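Pol iota at 10 nM preincubated 15 min with compounds at room temperature; reaction started with fluorescent substrate, 50 nM final. Fluorescence read kinetically at 0 and 10 min; buffer-only wells as negative control.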
PI5P4K alpha inh – qHTS for Inhibitors of phosphatidylinositol 5-phosphate 4-kinase (PI5P4K); AID 652105, 2013; Phosphatidylinositol 5-phosphate 4-kinase type-2 alpha (Homo sapiens), P48426; 1.2% of 330,000 active; max response, %; PI5P4Kalpha enzyme, ADP-Glo luminescence, 60 min; hits give low values; active = max response of -50% or lower; inconclusive = between -30% and -50%; inactive = -30% or higher; also: value at the top dose of about 77 µM; % is scaled to controls: 0 for no effect and ±100 for the full control effect
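ADP-Glo luminescence end-point after a 60 min room-temperature kinase reaction. PI5P4Kalpha and substrate in HEPES pH 7.4 buffer with EGTA, 0.1% CHAPS and 5% DMSO; ATP at 5 microM final.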
POLK inh – qHTS for Inhibitors of Polymerase Kappa; DNA polymerase kappa (Homo sapiens), Q9UBT6; Potency, µM (top dose mostly 107 µM), without a hit: at the highest dose activity, negative = inhibition, hits mostly inhibitors; purified Pol kappa, fluorescent DNA synthesis assay, 10 min; 0.53% of 400,000 active; AID 588579, 2011; also: potency is read from the fitted curve at half-maximal effect; % is scaled to controls: 0 for no effect and ±100 for the full control effect
Target sequence (Q9UBT6 whole entry, looked up): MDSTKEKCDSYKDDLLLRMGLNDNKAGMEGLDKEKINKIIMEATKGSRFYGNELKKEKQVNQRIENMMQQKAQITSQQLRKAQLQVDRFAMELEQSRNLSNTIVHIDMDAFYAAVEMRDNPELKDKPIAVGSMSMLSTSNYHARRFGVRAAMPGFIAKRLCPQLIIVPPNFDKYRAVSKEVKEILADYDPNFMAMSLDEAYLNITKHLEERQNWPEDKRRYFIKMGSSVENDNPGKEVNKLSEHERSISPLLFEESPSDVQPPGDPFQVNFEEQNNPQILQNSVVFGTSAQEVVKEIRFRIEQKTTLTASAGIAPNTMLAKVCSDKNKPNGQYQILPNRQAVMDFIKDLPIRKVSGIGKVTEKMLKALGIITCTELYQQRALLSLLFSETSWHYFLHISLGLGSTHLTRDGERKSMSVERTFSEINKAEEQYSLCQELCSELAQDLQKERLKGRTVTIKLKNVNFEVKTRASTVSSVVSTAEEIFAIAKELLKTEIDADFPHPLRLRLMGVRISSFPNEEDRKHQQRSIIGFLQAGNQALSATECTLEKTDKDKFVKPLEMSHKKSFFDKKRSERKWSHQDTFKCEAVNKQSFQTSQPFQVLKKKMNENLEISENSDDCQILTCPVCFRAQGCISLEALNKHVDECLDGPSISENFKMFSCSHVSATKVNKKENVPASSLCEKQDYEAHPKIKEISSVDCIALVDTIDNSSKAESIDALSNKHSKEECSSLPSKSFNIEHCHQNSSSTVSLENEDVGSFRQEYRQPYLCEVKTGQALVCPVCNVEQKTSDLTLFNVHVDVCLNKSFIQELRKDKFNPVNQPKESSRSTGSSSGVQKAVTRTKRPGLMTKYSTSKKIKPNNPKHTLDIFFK
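Inhibition of 10 nM Pol kappa is measured by a fluorescent read-out at 0 and 10 min following addition of 50 nM substrate (final), with a 15-min room-temperature compound preincubation.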
An asterisk follows results filed as active; ? = inconclusive; · = no result shown; [ ] = remark or other dose. In the library only some 2.8% were active in any assay of this set; here they are far more common. Unless noted, calls follow the shape of the dose curve; as a rule, active = well fitted curve in the direction sought with a large enough effect; inconclusive = small, poorly fitted or top-dose-only effect, or another doubt; inactive = no such curve, though single readings can be large; an effect the other way counts as inactive or inconclusive.

SMILES	POLH inh	FEN1 inhibitor	Pol beta inh	POLI inh	PI5P4K alpha inh	POLK inh
COc1ccc(/C=C2/SC(=S)NC2=O)cc1OCc1ccccc1	?	?	14%	40%	-75*	-9%
CCOC(=O)c1nc(Nc2ccc(N3CCC(C)CC3)cc2)c2ccccc2n1	?	-17%	79%	21%	3	-12%
COc1ccc(C(=O)COC(=O)CN2CC(=O)Oc3ccccc32)cc1Br	-10%	4%	?	25µM*	-23	-7%
CCOC(=O)c1ccc(NC(=O)CSCc2ccco2)cc1	?	-17%	?	25µM*	·	?
CCOC(=O)N1CCN(C(=O)CSCc2nc(-c3ccccc3F)oc2C)CC1	-8%	-1%	30%	89µM*	0	-4%
N#CC1=C2SCN(Cc3ccccc3)CN2C(=O)CC1c1ccc2c(c1)OCO2 (centres undefined)	-3%	8%	45µM*	-6%	-58*	-5%
CC1=C(C(=O)OCc2ccccc2)C(c2ccc([N+](=O)[O-])cc2)NC(=O)N1CCCC(=O)O (centres undefined)	-16%	-4%	-3%	13%	-68*	1%
O=C(O)c1cccc2c1C(=O)c1ccccc1-2	0%	-13%	9%	63%	-4	-3%
C[C@@H]1O[C@H](O[C@@H]2[C@H](C)O[C@H](O[C@@H]3[C@H](C)O[C@H](O[C@H]4CC[C@]5(C)[C@@H](CC[C@@H]6[C@H]5C[C@@H](O)[C@]5(C)[C@@H](C7=CC(=O)OC7)CC[C@]65O)C4)C[C@@H]3O)C[C@@H]2O)C[C@H](O)[C@@H]1O	·	·	·	·	·	-3%[12 µM]
O=C(Cc1ccc(S(=O)(=O)N2CCCC2)s1)Nc1nc2c(s1)CCCC2	18µM*	-19%	?	?	?	-27%
C[C@@]12C(=O)Nc3cc(F)c(F)cc3C(=O)N1[C@H]1c3cc(Cl)ccc3OC[C@@H]1[C@@H]2c1ccccc1	-17%	-23%	·	13%	-4	-3%
Cc1ccc(C(=O)c2c(C)oc3c2C(=O)C(=O)c2ccccc2-3)cc1	45µM*	-23%	-25%	-45%	-13	-4%
CCCCc1nc(NCCNC(=O)c2ccco2)c(C#N)c2c1CSC(C)(C)C2	89µM*	-6%	4%	?	·	?
COc1ccc(S(=O)(=O)n2cccc2)cc1	-11%	-7%	·	6%	-2	3%
COc1ccc(NC(=O)c2cccc(S(=O)(=O)NCc3ccccc3)c2)cc1S(N)(=O)=O	-12%	-13%	·	18%	-4	-10%
COc1cc(C(=O)NNC(=S)NCc2ccco2)cc(OC)c1OC	-6%	9%	13%	-10%	-4	1%
O=Cc1cn[nH]c1-c1cccc([N+](=O)[O-])c1	-7%	4%	-21%	-14%	-1	6%
COc1cc(/C=C2/CC/C(=C/c3ccc(O)c(OC)c3)C2=O)ccc1O	35µM*	?	18µM*	40µM*	-25	?
CCc1c(C)nc2cc(-c3cccc(Br)c3)[nH]n2c1=O	-28%	-9%	25µM*	6%	-1	4%
c1ccc(Nc2ccnc(Nc3ccccc3)n2)cc1	-20%	2%	-13%	7%	8	4%
CCCCC1=CC2=CC(=O)C(C)(OC(=O)CC)C(=O)C2=CN1CCc1c[nH]c2ccccc12 (centres undefined)	1%	-13%	18%	37%	-27	-10%
CC(C)CNC(=O)c1cccc(NC(=O)c2ccc(NC(=O)c3ccco3)cc2)c1	-9%	-6%	25µM*	?	·	-14%
COc1ccc(-c2nn(-c3ccccc3)cc2/C=C(\CC(=O)O)c2nc3ccccc3s2)cc1OC	56µM*	4%	?	?	-17	?
Cc1cc(C(=O)OCC(=O)NC2CCCCC2C)c2ccccc2n1 (centres undefined)	-9%	1%	·	16%	-2	9%
O=C(O)CCCN1C(=O)/C(=C\c2ccccc2OCc2ccccc2)SC1=S	79µM*	?	?	?	-1	-14%
SMILES	POLH inh	FEN1 inhibitor	Pol beta inh	POLI inh	PI5P4K alpha inh	POLK inh
O=c1c(Cl)c(N/N=C/c2ccc(Br)cc2)cnn1-c1ccccc1	?	?	18µM*	?	-4	?
COc1cc(Cl)c(NC(=O)c2cc3ccccn3n2)c(OC)c1	1%	18%	?	?	·	-5%
COc1ccc(NC(=O)Cn2nnc(C(=O)NCCc3ccccc3)c2N)cc1	-26%	14%	25µM*	35µM*	4	-34%
C/C=C(/C)C(=O)Nc1cccc(C2=NOC3(C2)C[C@H](C(N)=O)N(C(=O)c2ccc(Cl)cc2)C3)c1 (some centres undefined)	-13%	18%	-4%	41%	-1	5%
CCOCN(C(=O)Cn1cnc2cc(C)c(C)cc21)c1c(C)cccc1CC	-15%	-10%	1%	16%	·	-10%
C/C=C\C=C/C(=O)Nc1cccc(C2=NOC3(C2)C[C@@H](C(N)=O)N(C(=O)[C@H]2CCC(=O)N2)C3)c1 (some centres undefined)	2%	2%	-1%	-19%	-14	-20%
Cc1nc2c(OCc3ccccc3)cccn2c1CC#N	-4%[57.1 µM]	·	14%[57.1 µM]	7%[58.9 µM]	·	?
Cc1ccc(S(=O)(=O)N2CN(CC3CCCO3)c3nc4ccccc4nc32)c(C)c1 (centres undefined)	-18%	-1%	-8%	71µM*	9	-18%
O=c1cc(CCl)nc2sc3ccccc3n12	50µM*	-1%	?	35µM*	-26	?
CCn1c(CCc2nc3ccccc3[nH]2)n[nH]c1=S	-2%	-3%	8%	29%	5	-1%
CCOC(=O)Cc1cn2c(=O)cc(CSCC(=O)Nc3ccc(C)c(C)c3)nc2s1	89µM*	36%	?	?	-28	-20%
Cc1cc(C(=O)O)ccc1-c1ccc(CO)o1	3%	-2%	4%	-14%	-2	-19%
COCc1c(Br)c(C)nc(OCC(=O)N/N=C/c2ccco2)c1C#N	20%	17%	18µM*	?	-13	-2%[60.1 µM]
CSc1nc(SCCO)c2sc3nc(-c4ccco4)c4c(c3c2n1)CC(C)(C)OC4	79µM*	-1%	1.6µM*	22µM*	·	-32%
CCOc1ccc(CCNC(=O)c2cn(C)c3ccc(S(=O)(=O)N4CCCCC4)cc3c2=O)cc1OCC	-13%	-8%	?	79µM*	·	-5%
COc1ccc(CCC(=O)Nc2c(-c3ccc(N(C)C)cc3)[nH][nH]c2=O)cc1	·	·	·	·	-60*	·
COc1ccc(S(=O)(=O)n2ccnc2)cc1C(C)(C)C	1%	-8%	8%	-27%	·	2%
COc1cccc(NC(=O)NNC(=O)CCc2ccc(O)c(O)c2)c1	-5%	19%	42%	40µM*	0	25µM*
Cc1ccc2nc(Cl)c3cc(C(=O)NCCCN4CCC(C)CC4)sc3c2c1	10%	16%	4%	16%	·	-7%
O=C(NCCSCc1ccccc1Cl)C1CCN(S(=O)(=O)Cc2ccccc2)CC1	-15%	-6%	0%	20%	·	-15%
Cc1ccc(C(=O)OCC(=O)Nc2ccccc2)cc1NC(=O)c1ccco1	3%	-2%	10%	-1%	0	-23%
